Records with an inconclusive call do not appear. Where a structure was tested more than once in an assay, its records may differ in their call. Active and inactive are the calls of the source. Unless noted, calls come from the whole dose curve; as a rule, active = well fitted curve in the direction sought with a large enough effect in the repeat runs; inconclusive = weak or mixed curves; inactive = no such curve, though single readings can be large; an effect the other way counts as inactive or inconclusive.
Columns and labels:
[1] = qHTS assay for small molecule agonists of the p53 signaling pathway (AID 651631; calls by dose curve; note: nearly all actives have a fitted effect of over 15% in size; note: potency is the fitted concentration of half-maximal effect)
Summary of the method: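 Readout was fluorescence from the LiveBLAzer FRET substrate, applied for 2 h at room temperature after 16 h compound exposure at 37 °C. Cells were the p53RE-bla HCT-116 line, with beta-lactamase driven by p53 response elements.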

[2] = qHTS assay for small molecule agonists of the p53 signaling pathway - cell viability (AID 651633; calls by dose curve; note: nearly all actives have a fitted effect of over 30% in size; note: potency is the fitted concentration of half-maximal effect)
Summary of the method: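 p53RE-bla cells, seeded at 4,000 per well and rested 5 h at 37 C/5% CO2, received compounds in DMSO for 16 h at 37 C. CellTiter-Glo was then added, and luminescence was read after 30 min at room temperature to gauge cytotoxicity.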

[3] = qHTS assay for small molecules that induce genotoxicity in human embryonic kidney cells expressing luciferase-tagged ATAD5 - cell viability (AID 651634; calls by dose curve; note: nearly all actives have a fitted effect of over 25% in size)
Summary of the method: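 Fluorescence from CellTiter-Fluor, reporting protease activity within live cells, served as the viability read-out. HEK293T cells carrying luciferase-tagged ATAD5 had been treated with compound for 15.5 hr at 37C.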

[4] = qHTS assay for small molecule disruptors of the mitochondrial membrane potential - cell viability (AID 720634; calls by dose curve; note: nearly all actives have a fitted effect of over 20% in size; note: potency is the fitted concentration of half-maximal effect)
Summary of the method: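 Cells: HepG2, 2,000/well, attached overnight. Compound 1 hr, 37 C/5% CO2. +m-MPI dye, +CellTiter-Glo 30 min RT. Readout: luminescence (ATP).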

[5] = qHTS assay for small molecule disruptors of the mitochondrial membrane potential (AID 720635); note: potency is the fitted concentration of half-maximal effect
Summary of the method: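 HepG2 cells (2,000/well) attached overnight at 37C, then took compound for 1 hr at 37C, 5% CO2. Mito-MPS dye was added for 30 min; fluorescence was read at 490/535 nm (monomers) and 540/590 nm (aggregates).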

[6] = qHTS assay to test for compound auto fluorescence at 590 nm (red) in HepG2 cells (AID 720674)
Summary of the method: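 Compound auto-fluorescence is scored relative to Rose Bengal sodium, measured at 540/590 nm in live HepG2 cultures after 1 hr compound contact (37 C, 5% CO2).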

[7] = qHTS assay to test for compound auto fluorescence at 535 nm (green) in HepG2 cells (AID 720675)
[8] = qHTS assay to test for compound auto fluorescence at 460 nm (blue) in HEK293 cells (AID 720678)
Summary of the method: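 Blue read-out at excitation 405 nm and emission 460 nm follows overnight compound exposure of HEK293 cells at 37C in 5% CO2. Activity is given as auto fluorescence equivalency to triamterene.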

[9] = qHTS assay to test for compound auto fluorescence at 590 nm (red) in HEK293 cells (AID 720679)
Summary of the method: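 Red channel, Ex/Em 540/590nm; signal expressed as equivalency to Rose Bengal sodium. HEK293, 2,000 cells/well, 10% dialyzed FBS; 23 nL compound pinned after 4-5 hr attachment; overnight 37C/5% CO2 before reading.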

[10] = qHTS assay to test for compound auto fluorescence at 535 nm (green) in HEK293 cells (AID 720680)
[11] = qHTS assay to test for compound auto fluorescence at 460 nm (blue) in HEK293 cell free culture (AID 720681)
Summary of the method: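 Test compounds were pinned into cell-free culture medium (DMEM with 10% FBS) and fluorescence was read directly at Ex/Em 405/460 nm. Signals were expressed as fluorescence equivalents of triamterene, with DMSO vehicle as control.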

[12] = qHTS assay to test for compound auto fluorescence at 535 nm (green) in HEK293 cell free culture (AID 720682)
Summary of the method: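 Compounds were pin-transferred into cell-free DMEM with 10% FBS, and green fluorescence was read at excitation 485 nm and emission 535 nm. Intensities were expressed as fluorescein-equivalent values.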

[13] = qHTS assay to test for compound auto fluorescence at 590 nm (red) in HEK293 cell free culture (AID 720683)
Summary of the method: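 Tox21 10K library compounds were pinned into cell-free DMEM with 10% FBS and fluorescence was read at excitation 540 nm. Activity is expressed as Rose Bengal sodium equivalency.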

[14] = qHTS assay to test for compound auto fluorescence at 590 nm (red) in HepG2 cell free culture (AID 720684)
Summary of the method: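 Red fluorescence (540 nm excitation, 590 nm emission) was measured after compound transfer into cell-free MEM supplemented with 10% FBS. Values are equivalencies against Rose Bengal sodium.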

[15] = qHTS assay to test for compound auto fluorescence at 460 nm (blue) in HepG2 cell free culture (AID 720685)
Summary of the method: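 Compound (23 nL) or DMSO pinned into cell-free MEM with 10% FBS; blue fluorescence read at 405/460 nm excitation/emission, expressed as auto-fluorescence equivalency to triamterene.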

[16] = qHTS assay to test for compound auto fluorescence at 535 nm (green) in HepG2 cell free culture (AID 720686)
[17] = qHTS assay to test for compound auto fluorescence at 460 nm (blue) in HepG2 cells (AID 720687)
Summary of the method: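 Cells (2,000/well in MEM with 10% FBS) attached overnight at 37 C, then were exposed to compound or DMSO for 1 hr at 37 C, 5% CO2. Fluorescence read at Ex/Em 405/460 nm, expressed as triamterene-equivalent signal.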

[18] = target: Glucocorticoid receptor (Homo sapiens) (UniProt P04150); experiment: qHTS assay to identify small molecule agonists of the glucocorticoid receptor (GR) signaling pathway (AID 720691; active = well fitted activation curve with a large enough effect in the signal ratio in the repeat runs, not every such curve was filed as active; the % refers to the signal ratio)
Sequence of Glucocorticoid receptor (Homo sapiens) (P04150 whole entry, looked up): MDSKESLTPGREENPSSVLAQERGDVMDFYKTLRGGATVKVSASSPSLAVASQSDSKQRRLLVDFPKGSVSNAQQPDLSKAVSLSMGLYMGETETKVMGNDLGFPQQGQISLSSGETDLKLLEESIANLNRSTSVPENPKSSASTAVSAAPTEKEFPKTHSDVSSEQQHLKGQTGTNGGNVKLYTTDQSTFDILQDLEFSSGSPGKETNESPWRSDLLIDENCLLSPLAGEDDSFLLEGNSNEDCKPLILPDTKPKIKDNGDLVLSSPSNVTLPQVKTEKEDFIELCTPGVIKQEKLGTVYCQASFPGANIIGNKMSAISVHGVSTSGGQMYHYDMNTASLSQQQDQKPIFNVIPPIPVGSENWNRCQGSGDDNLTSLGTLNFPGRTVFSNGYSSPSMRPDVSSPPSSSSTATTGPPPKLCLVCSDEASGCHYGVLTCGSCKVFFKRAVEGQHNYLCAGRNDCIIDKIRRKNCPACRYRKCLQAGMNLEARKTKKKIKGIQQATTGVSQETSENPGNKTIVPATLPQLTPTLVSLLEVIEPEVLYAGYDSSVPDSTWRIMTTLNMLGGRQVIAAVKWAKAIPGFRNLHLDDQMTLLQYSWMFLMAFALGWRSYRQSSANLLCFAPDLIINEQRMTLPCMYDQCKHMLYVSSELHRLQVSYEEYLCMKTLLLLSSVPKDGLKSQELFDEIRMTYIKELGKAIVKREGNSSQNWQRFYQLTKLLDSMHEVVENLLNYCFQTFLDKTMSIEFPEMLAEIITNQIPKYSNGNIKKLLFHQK
Summary of the method: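 Fluorescence intensity from LiveBLAzer B/G FRET substrate (2 h, room temperature) reports beta-lactamase expression driven by the glucocorticoid response element in GR-bla HeLa cells after 18 h compound exposure at 37 C.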

[19] = target: Glucocorticoid receptor (Homo sapiens) (UniProt P04150); experiment: qHTS assay to identify small molecule antagonists of the glucocorticoid receptor (GR) signaling pathway (AID 720692; active = well fitted inhibition curve with a large enough effect in the signal ratio in the repeat runs, not every such curve was filed as active; the % refers to the signal ratio; note: potency is the fitted concentration of half-maximal effect)
Summary of the method: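 HeLa GR-bla cells; cmpd + dex 5 nM final, 18 h 37 C; LiveBLAzer B/G FRET substrate 2 h RT; fluorescence intensity read. Antagonist mode, qHTS.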

[20] = qHTS assay for small molecules that induce genotoxicity in human embryonic kidney cells expressing luciferase-tagged ATAD5 (AID 651632); note: nearly all actives have a fitted effect of over 15% in size
Summary of the method: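 ATAD5-luc HEK293T, 2,000 cells/well; cpd or DMSO pin-transferred; 16 hr, 37C/5% CO2; Amplite 30 min RT; luminescence.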
% is set by controls: 0 for no effect and ±100 for the full control effect.

O=C1C(c2[nH]c3ccc(S(=O)(=O)O)cc3c2O)=Nc2ccc(S(=O)(=O)O)cc21
inactive: Potency [1] | Potency [2] | Potency [3] | Potency [4] | Potency [5] | Potency [6] | Potency [7] | Potency [8] | Potency [9] | Potency [10] | Potency [11] | Potency [12] | Potency [13] | Potency [14] | Potency [15] | Potency [16]

COc1cc2nc(N3CCN(C(=O)c4ccco4)CC3)nc(N)c2cc1OC
inactive: Potency [2] | Potency [4] | Potency [5] | Potency [6] | Potency [7] | Potency [8] | Potency [9] | Potency [10] | Potency [11] | Potency [12] | Potency [13] | Potency [14] | Potency [17] | Potency [18]
active: Potency [1] 13.3 µM

CCCC(=O)OC(C)(C)Cc1ccccc1
inactive: Potency [1] | Potency [2] | Potency [3] | Potency [4] | Potency [6] | Potency [7] | Potency [8] | Potency [9] | Potency [10] | Potency [11] | Potency [12] | Potency [13] | Potency [16] | Potency [17] | Potency [18] | Potency [19]

CCCC[P+](C)(CCCC)CCCC
inactive: Potency [20] | Potency [2] | Potency [3] | Potency [4] | Potency [6] | Potency [7] | Potency [8] | Potency [9] | Potency [10] | Potency [11] | Potency [12] | Potency [13] | Potency [14] | Potency [15] | Potency [16] | Potency [17] | Potency [18]
active: Potency [5] 13.9 µM

NC[C@H]1O[C@H](O[C@H]2[C@H](O[C@@H]3O[C@H](CO)[C@@H](O)[C@H]3O)C(O)[C@H](N)C[C@@H]2N)[C@H](N)[C@@H](O)[C@@H]1O (stereo partly specified)
inactive: Potency [1] | Potency [20] | Potency [3] | Potency [4] | fluorescence, relative to Rose Bengal [6] -0.0462% [at 18.6 µM] | fluorescence, % of fluorescein control [7] 0.155% [at 18.6 µM] | fluorescence, % of triamterene [8] -0.0357% [at 18.6 µM] | fluorescence, % of fluorescein [10] -0.0694% [at 18.6 µM] | fluorescence, % of fluorescent control [11] -0.0104% [at 18.6 µM] | activity change [12] -0.144% [at 18.6 µM, stronger effect = higher value] | fluorescence, % of fluorescent control [13] 0.335% [at 18.6 µM] | fluorescence, % of Rose Bengal [14] -0.0591% [at 18.6 µM] | fluorescence, % of fluorescent control [15] 0.0653% [at 18.6 µM] | fluorescence, % of fluorescein control [16] -0.0227% [at 18.6 µM] | fluorescence, % of fluorescent control [17] -0.0247% [at 18.6 µM] | Potency [18] | Potency [19]

Cc1c(C)c2c(c(C)c1O)CC[C@@](C)(CCC[C@H](C)CCC[C@H](C)CCCC(C)C)O2
inactive: Potency [20] | Potency [2] | Potency [3] | Potency [4] | Potency [5] | Potency [6] | Potency [7] | Potency [8] | Potency [9] | Potency [10] | Potency [11] | Potency [12] | Potency [13] | Potency [14] | Potency [15] | Potency [16] | Potency [17] | Potency [18]

O=C(O)CN(CCN(CC(=O)O)CC(=O)O)CC(=O)O
inactive: Potency [1] | Potency [3] | Potency [6] | Potency [7] | Potency [8] | Potency [9] | Potency [10] | Potency [11] | Potency [12] | Potency [13] | Potency [14] | Potency [15] | Potency [16] | Potency [17]

CC[N+](CC)(CC)CCOc1ccc(/C=C/c2ccccc2)cc1
inactive: Potency [20] | Potency [2] | Potency [3] | Potency [4] | Potency [5] | Potency [6] | Potency [7] | Potency [8] | Potency [9] | Potency [10] | Potency [11] | Potency [12] | Potency [13] | Potency [14] | Potency [16] | Potency [17] | Potency [18] | Potency [19]

CC(C)NC[C@@H](O)COc1ccc(CC(N)=O)cc1
inactive: Potency [20] | Potency [2] | Potency [3] | Potency [4] | Potency [5] | Potency [6] | Potency [7] | Potency [8] | Potency [9] | Potency [10] | Potency [11] | Potency [12] | Potency [13] | Potency [14] | Potency [15] | Potency [16] | Potency [17]

CCn1c2ccccc2c2cc([N+](=O)[O-])ccc21
inactive: Potency [20] | Potency [2] | Potency [3] | Potency [6] | Potency [7] | Potency [8] | Potency [10] | Potency [11] | Potency [12] | Potency [13] | Potency [14] | Potency [15] | Potency [16] | Potency [17]
active: Potency [4] 30.6 µM | Potency [5] 30.6 µM

CC(C)Cn1cnc2c(N)nc3ccccc3c21
inactive: Potency [20] | Potency [2] | Potency [3] | Potency [4] | Potency [5] | Potency [6] | Potency [7] | Potency [8] | Potency [9] | Potency [10] | Potency [11] | Potency [12] | Potency [13] | Potency [14] | Potency [15] | Potency [17] | Potency [18] | Potency [19]

C#C[C@]1(OC(C)=O)CC[C@H]2[C@@H]3CCC4=C[C@@H](OC(C)=O)CC[C@@H]4[C@H]3CC[C@@]21C
29.8 µM (active) and inactive: Potency [2]
inactive: Potency [20] | Potency [3] | Potency [4] | Potency [6] | Potency [7] | Potency [8] | Potency [9] | Potency [10] | Potency [11] | Potency [12] | Potency [13] | Potency [14] | Potency [15] | Potency [16] | Potency [18]
active: Potency [5] 13.3 µM | Potency [19] 9.52 µM

CN(C)C(=O)COC(=O)Cc1ccc(OC(=O)c2ccc(N=C(N)N)cc2)cc1
inactive: Potency [20] | Potency [2] | Potency [3] | Potency [4] | Potency [5] | Potency [6] | Potency [7] | Potency [8] | Potency [9] | Potency [10] | Potency [11] | Potency [12] | Potency [13] | Potency [14] | Potency [15] | Potency [16] | Potency [18] | Potency [19]

Nc1ccc(NCCO)c([N+](=O)[O-])c1
inactive: Potency [1] | Potency [20] | Potency [2] | Potency [4] | Potency [6] | Potency [7] | Potency [8] | Potency [10] | Potency [11] | Potency [12] | Potency [13] | Potency [14] | Potency [15] | Potency [16] | Potency [17] | Potency [18] | Potency [19]

From PubChem BioAssay (Tox21)
